Laboratory results reported in PubChem BioAssay AID651848 (The Scripps Research Institute Molecular Screening Center, 2012).
The other results are listed elsewhere or left out. No stated cut-off is given here; in the data, active means IC50 below about 10 µM; inactive means the rest.

Experiment: small-molecule binders of antibody PG9, dose response, biochemical, TR-FRET, HIV-1 gp120 antibody (AID 651848)
Conditions: TR-FRET PG9 antibody-gp120 binding inhibition

IC50, inactive:
S=c1[nH]c2ccccc2c2ccccc12 44.6 µM
CC1(C)Cc2ccccc2-c2[nH]c(=S)[nH]c(=O)c21 > 67.1 µM
O=C(Oc1ccccc1)Oc1ccc2c(c1)oc(=O)c1ccccc12 25.1 µM
COC(=O)C1=C(C)N(Cc2ccccc2C(F)(F)F)C(=NCc2ccc(OC)cc2)NC1c1cccc(C(F)(F)F)c1 (configuration not stated) > 67 µM
O=C(Nc1nnc(-c2ccccc2F)s1)c1ccccc1F > 67.1 µM
Cc1cccc(Nc2nc3c(S(=O)(=O)c4ccccc4)nnn3c3ccccc23)c1C > 67 µM
COc1ccc(-c2c(C)nn3c(N4CCC(C(=O)N5CCCCC5)CC4)cc(C)nc23)cc1OC > 67 µM
